SKKanGAS inh: S. pyogenes SKKanGAS growth inhibitors in kanamycin, primary screen, streptokinase expression inhibitor project, SKKanGAS strain, BacTiter-Glo luminescence | 6 h | inhibition, % at 7.5 µM | 300,000 tested, 1.3% active;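 active = mean replicate score, as percent of positive control median, at least 50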;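 also: strain carries kanamycin resistance gene driven by streptokinase promoter and grows in 40 µg/ml kanamycin; loss of luminescence reflects streptokinase promoter inhibition or plain growth inhibition; 0% = median of DMSO wells and 100% = positive control at its reference dose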
tim10-1 inh: growth inhibitors of tim10-1 mutant yeast, primary screen, luminescence, uHTS. S. cerevisiae tim10-1 ts strain growth, BacTiter-Glo, 24 h. inhibition, % at 20 µM. 330,000 tested, 2.2% active;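 active = inhibition of at least 40%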;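 also: mutant grown at 25 °C; 0% = DMSO wells with yeast and 100% = wells holding no yeast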
TIM10 inh: growth inhibitors of isogenic TIM10 control yeast, primary screen, counter-screen for tim10-1 yeast inhibitor project, luminescence, uHTS | S. cerevisiae TIM10 strain growth, BacTiter-Glo luminescence, 24 h | inhibition, % at 10 µM | 330,000 tested, 1.4% active | AID 463195, 2010;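 active = inhibition of 40% or more at the single tested concentration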;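 also: wild-type TIM10 isogenic control strain grown at permissive 25 °C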
PfHsp90 set2: growth inhibition of PfHsp90-expressing yeast, primary screen, antimalarial PfHsp90 inhibitor project, S. cerevisiae, BacTiter-Glo luminescence, single point, set 2 | inhibition, % at 9.4 µM | 310,000 tested, 0.32% active | BacTiter-Glo ATP, 48 h; yeast lacking PDR1 and PDR3 efflux regulators;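 active = every replicate shows inhibition above about 80%, whatever the replicate mean, limit read from the data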;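 also: 0% = DMSO neutral controls and 100% = 20 µM radicicol positive controls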
ATG4B inhibitor: ATG4B protease inhibitors, primary screen, biochemical, fluorescence, uHTS. ATG4B cleavage of LC3-PLA2, NBD-HPC fluorescence, 1 h. 340,000 tested, 0.51% active. Cysteine protease ATG4B (Homo sapiens), Q9Y4P1. inhibition, % at 8.33 µM. AID 504462, 2011; in the data active = inhibition above about 40%
Target sequence (Q9Y4P1 whole entry, looked up): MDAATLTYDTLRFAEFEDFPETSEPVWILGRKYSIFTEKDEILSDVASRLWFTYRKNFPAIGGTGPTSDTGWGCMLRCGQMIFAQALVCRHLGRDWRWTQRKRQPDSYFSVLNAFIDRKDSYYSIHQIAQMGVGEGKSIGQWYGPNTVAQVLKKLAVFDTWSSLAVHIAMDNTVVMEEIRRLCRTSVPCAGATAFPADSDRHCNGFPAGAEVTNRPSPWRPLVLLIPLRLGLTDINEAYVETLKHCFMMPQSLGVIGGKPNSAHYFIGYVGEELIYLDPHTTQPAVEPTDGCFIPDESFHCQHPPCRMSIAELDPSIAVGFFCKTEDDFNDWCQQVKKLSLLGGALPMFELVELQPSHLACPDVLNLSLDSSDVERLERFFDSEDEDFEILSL
tim23-1 inh: growth inhibitors of tim23-1 mutant yeast, primary screen, luminescence, uHTS; S. cerevisiae tim23-1 growth, BacTiter-Glo luminescence, 24 h; inhibition, % at 20 µM; 330,000 tested, 1.3% active;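 active = growth inhibition of the mutant yeast at or above 50%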;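 also: temperature-sensitive mutant grown at 25 °C; plate controls were DMSO-treated mutant yeast for no effect and medium wells lacking yeast for full effect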
TIM10 conf: growth inhibitors of wild-type TIM10 yeast, confirmation, counter-screen for tim10-1 synthetic lethality project, single concentration, luminescence, S. cerevisiae | AID 463215, 2010 | inhibition, % at 10 µM | shares compounds with TIM10 inh | 4,600 tested, 63% active | S. cerevisiae tim10 strain growth, BacTiter-Glo luminescence, 24 h;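 active = inhibition of yeast growth at or above a set limit in either of two replicates at 10 µM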;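 also: this counterscreen used the strain with wild-type TIM10; 0% = yeast with DMSO and 100% = medium wells lacking yeast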
Numbers without * were called inactive; ? = inconclusive; · = no result shown. The list is not random: actives were taken first. Their share in the collection is about 4.7%.

SMILES	SKKanGAS inh	tim10-1 inh	TIM10 inh	PfHsp90 set2	ATG4B inhibitor	tim23-1 inh	TIM10 conf
S=c1[nH]nc(-c2cc3ccccc3o2)n1Cc1ccccc1	10	33	52*	-21	-6	45	48*
Cc1cccc(N2C(=O)CCC2=O)c1	-3	2	-6	·	-1	2	·
COc1ccc(-c2cc(=NC(CC(C)C)C(=O)O)c3cc(C)ccc3o2)cc1 (stereo unspecified)	3	31	61*	0	-9	29	44*
Cc1ccc(C23CC4CC(CC(C(=O)NC(C)C)(C4)C2)C3)cc1	-3	19	44*	-5	-7	40	30
Cc1ccc(C(=O)OCC(=O)NCCN2C(=O)CSC2=O)cc1	2	11	14	9	-10	8	·
Cc1cc(C)cc(NC(=S)NCc2ccc3c(c2)OCO3)c1	22	11	42*	-8	10	-15	16
COc1ccc(NS(=O)(=O)c2ccc(N3CCCCC3)c(NC(=O)C(C)NC(N)=O)c2)cc1 (stereo unspecified)	·	3	-5	-6	-13	13	·
COc1cc(-n2nnnc2SC)c(OC)cc1Cl	-15	4	17	1	-4	13	·
Cc1nn(-c2ccccc2)c2c1/C(=N/O)CC(C)(C)C2	4	18	22	-11	1	31	·
Cc1ccc(/C=N/n2c(COc3ccccc3)n[nH]c2=S)s1	-3	39	48*	-18	-7	39	44*
O=C(Nc1cccnc1Cl)C1CCCN(c2ncnc3c2nc2n3CCCCC2)C1 (stereo unspecified)	1	14	4	-5	-3	14	·
CC(=O)c1c(COC(=O)c2cccc(C)c2)nc2ccccc2[n+]1[O-]	-7	22	13	-4	-1	29	·
S=c1[nH]nc(-c2ccc(Cl)cc2Cl)n1Cc1ccccc1	-3	28	56*	-80	-9	44	17
Cc1nn(-c2cccc(Cl)c2)nc1C(=O)Nc1cccc(C(=O)NC2CC2)c1	·	4	-5	-9	-10	19	·
CSc1ccc(C(=S)N2CCCC2)cc1	-4	-2	59*	11	3	-8	3
CC1(C)NC(=O)N(CC(=O)OCC(=O)Nc2cccc(F)c2)C1=O	0	6	-7	-1	-8	4	·
O=[N+]([O-])/C=C/c1cn(Cc2ccccc2)c2ccccc12	4	35	46*	93*	7	44	56*
O=C(NC(=S)N1CCc2ccccc21)c1ccccc1Br	-3	24	41*	-37	5	34	31*
S=c1nc[nH]c2c1cnn2-c1ccccc1	-19	7	-9	11	-3	23	·
Oc1ccc(/C=N/Nc2ccnc3cc(Cl)ccc23)c(O)c1	0	5	47*	-15	-3	7	36*
Cn1cccc1C(=O)NC(=O)COC(=O)c1cc([N+](=O)[O-])ccc1Cl	-9	-21	-39	·	21	-23	·
Cc1cc2nc(C)n3c4ccccc4nc3n2n1	5	38	59*	19	-6	43	45*
S=C(Nc1ccc(Oc2ccccc2)cc1)NC1CCCCC1	54*	25	40*	-7	18	7	41*
Cc1ccccc1OCc1nnc(SCC(=O)Nc2ccc3nc(SCC(=O)NC(C)(C)C)sc3c2)n1C	22	-20	-16	-33	-10	-21	·
Cc1ccc(C(=O)Cn2cnc3ccccc3c2=O)cc1C	-2	-6	53*	14	35	33	34*
SMILES	SKKanGAS inh	tim10-1 inh	TIM10 inh	PfHsp90 set2	ATG4B inhibitor	tim23-1 inh	TIM10 conf
Cc1c([N+](=O)[O-])cc(C(=O)Oc2ccc(Br)cc2C(=S)N2CCCCC2)cc1[N+](=O)[O-]	8	34	44*	-28	-6	21	32*
Cn1c(/C=C/c2ccccc2)nc2ccccc21	22	20	55*	63	1	49	48*
O=C(Nc1ccc(Oc2cccnc2)cc1)C1CCN(Cc2ccc(F)cc2)CC1	-9	29	0	7	6	4	·
Cc1ccc(C(=O)COC(=O)CNC(=O)Cc2ccccc2)cc1	-3	-1	12	-2	3	-4	·
O=S(=O)(NCc1ccc2c(c1)OCO2)c1ccc2c(c1)oc1ccccc12	-13	30	46*	1	2	40	28*
CC(=O)c1ccc2c(c1)Nc1ccccc1S2	-4	16	88*	6	-10	17	3
Cc1ccccc1OCC(=O)NC(=S)Nc1ccc(Br)c(C)n1	?	7	10	-5	-10	27	·
COc1ccc(Cl)cc1C(=O)NN=C1CCCC1	8	-4	22	11	-1	4	·
O=C(Nc1cccc(Cl)c1)c1ccc2ncsc2c1	-6	25	50*	13	-7	31	45*
N#Cc1ccc(C(=O)N2CCC3CC2c2cc(-c4ccc(F)cc4)ccc23)cc1 (stereo unspecified)	·	·	·	-21	7	·	·
CCOc1ccccc1NC(=O)c1cnccn1	-5	-4	5	-8	-8	-5	·
O=C(COC(=O)CC1CC2CCC1C2)Nc1ccc(F)cc1 (stereo unspecified)	-2	27	43*	25	-8	31	28
Cc1ccc(C(=O)Nc2ccccc2Sc2ccccc2)cc1	8	2	-9	4	-3	9	·
CCSc1ncccc1-c1nc2ccccc2[nH]1	-23	15	43*	-23	-7	39	17
CC1=C(C(=O)Nc2cc(C)ccc2C)C(c2cccs2)NC(=S)N1 (stereo unspecified)	1	19	9	·	3	7	·

Screening results deposited in PubChem BioAssay by several laboratories.
